One compound from the supplement of paper PMC10477191 can be followed below.

± gives the standard deviation of the averaged measurements.

This assay relates to Drosophila ezoana antennal basiconic sensillum ab10. Put plainly: odor-evoked OSN spike response (post minus pre-stimulus); higher = stronger neuronal excitation. The following applies: odor dilution: 10^-4. As for the experimental part:
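Single sensillum recordings from antennal basiconic sensilla of D. ezoana. A 500 ms pulse of odorant (10^-4 in mineral oil or DMSO) was delivered; the response is the change in action potential frequency between the 1 s pre- and post-stimulus windows (spikes/s).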
Take `CC(C)=O` [acetone]: the “odor-evoked OSN spike response” value worked out at 76.3 ± 21 spikes/s.
